39 sequences from paper PMC5913336, “True equilibrium measurement of transcription factor-DNA binding affinities using automated polarization microscopy” can be followed below.

Usually Kd stands for a measure of binding affinity in units of concentration. Low values mean a tighter complex, high ones a looser complex.

The target of this assay is Cic (Drosophila melanogaster, UniProt Q9U1H0 483-565). The assay can be described thus: FP; 33 mM phosphate pH 7.0, 90 mM NaCl, 0.01% Tween 20, 0.1 mM DTT, 0.5% agarose; room temperature. To be noted: tags: N-GST (pGEX-6P-1, kept); dsDNA, one strand shown.
As for CGTTGAATGAGGT, the binding signal was 2.2 Kd / Kd of best base at the position.
In the case of CGTTGAAAGGGGT, the binding signal was 8.64 Kd / Kd of best base at the position.
For CGTTGAATGGGAT, the binding signal is 1.93 Kd / Kd of best base at the position.
Still for that read-out and setting: the result for CGTTCAATGGGGT reads 1.93 Kd / Kd of best base at the position.
On the same count and under the same terms, the result for AGTTGAATGGGGT reads 1.69 Kd / Kd of best base at the position; that for CGTTGATTGGGGT, 8.11 Kd / Kd of best base at the position.
CGTTGAATGGTGT: the binding signal is 2.29 Kd / Kd of best base at the position.
For TGTTGAATGGGGT, the binding signal is 1.66 Kd / Kd of best base at the position.
For CGGTGAATGGGGT, the binding signal is 2.27 Kd / Kd of best base at the position.
Still for that read-out and setting: the result for CGTTGCATGGGGT reads 17.1 Kd / Kd of best base at the position; that for CGTTGAATGGCGT, 2 Kd / Kd of best base at the position.
As to CGCTGAATGGGGT, the binding signal is 3.22 Kd / Kd of best base at the position.
Regarding CGTCGAATGGGGT, the binding signal is 12.4 Kd / Kd of best base at the position.
For CGTTAAATGGGGT, the binding signal was 3.06 Kd / Kd of best base at the position.
As to CGTTGACTGGGGT, the binding signal was 3.64 Kd / Kd of best base at the position.
Turning to CGTTGAATAGGGT, the binding signal is 6.64 Kd / Kd of best base at the position.
On the same count and under the same terms, the same measure for CTTTGAATGGGGT: 1.85 Kd / Kd of best base at the position; for CATTGAATGGGGT: 1.53 Kd / Kd of best base at the position; for CGTTGAAGGGGGT: 11.1 Kd / Kd of best base at the position.
For the sequence CGTTGAATTGGGT, the binding signal is 6.71 Kd / Kd of best base at the position.
Regarding CGTAGAATGGGGT, the binding signal was 5.55 Kd / Kd of best base at the position.
As for CGTTGTATGGGGT, the binding signal was 5.33 Kd / Kd of best base at the position.
Take CGATGAATGGGGT: the binding signal was 2.02 Kd / Kd of best base at the position.
In the case of CGTTGAATGGGGT, the dissociation constant Kd was ~34.1 nM.
On to CCTTGAATGGGGT, for which the binding signal is 1.89 Kd / Kd of best base at the position.
Take CGTTGAATCGGGT: the binding signal was 7.88 Kd / Kd of best base at the position.
Take CGTTGAATGGAGT: the binding signal was 1.79 Kd / Kd of best base at the position.
CGTTGAATGTGGT: the binding signal was 4.08 Kd / Kd of best base at the position.
On the same count and under the same terms, the result for CGTTGGATGGGGT reads 20.4 Kd / Kd of best base at the position; that for GGTTGAATGGGGT, 1.41 Kd / Kd of best base at the position; that for CGTTGAATGGGTT, 1.85 Kd / Kd of best base at the position.
Consider CGTTGAGTGGGGT, for which the binding signal is 7.68 Kd / Kd of best base at the position.
Consider CGTTGAATGGGGA, for which the binding signal is 2.36 Kd / Kd of best base at the position.
Same read-out and setting: the result for CGTTGAATGCGGT reads 7.69 Kd / Kd of best base at the position; that for CGTTGAATGGGGC, 2.65 Kd / Kd of best base at the position.
Turning to CGTTTAATGGGGT, the binding signal is 4.43 Kd / Kd of best base at the position.
Same read-out and setting: the result for CGTTGAACGGGGT reads 10.1 Kd / Kd of best base at the position; that for CGTTGAATGGGCT, 1.86 Kd / Kd of best base at the position; that for CGTGGAATGGGGT, 17.5 Kd / Kd of best base at the position.
